High-throughput results as filed in PubChem BioAssay.
In the library only some 4% were active in any assay of this set; here they are far more common.
TIM10 inh: growth inhibitors of TIM10 yeast strain. S. cerevisiae TIM10 strain growth, BacTiter-Glo luminescence, 24 h. hit rate 1.4% among 330,000. inhibition, % at 10 µM. AID 463195;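 active = inhibition of 40% or more at the single tested concentration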;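 also: wild-type TIM10 isogenic control strain grown at permissive 25 °C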
tim10-1 inh: tim10-1 yeast growth inhibition; S. cerevisiae tim10-1 ts strain growth, BacTiter-Glo, 24 h; inhibition, % at 20 µM; hit rate 2.2% among 330,000; AID 463190;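 active = inhibition of at least 40%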;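 also: mutant grown at 25 °C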
NALP1 yeast inh: inhibitors of NALP1 inflammasome in yeast; hit rate 0.61% among 280,000; inhibition, % at 10 µM; S. cerevisiae NALP1/ASC/caspase-1 growth, X-gal OD620, 72 h; AID 2071; in the data active = inhibition mostly above about 24%, no sharp cut-off; inactive = mostly below about 32%
NALP3 yeast inh: NALP3 inhibition in yeast. hit rate 0.39% among 330,000. Yeast reconstituted NLRP3/ASC/caspase-1, beta-gal luminescence, 24 h. inhibition, % at 10 µM;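 active = inhibition of 50% or more; inactive = inhibition below 50%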
tim23-1 inh: inhibits growth of tim23-1 mutant yeast | S. cerevisiae tim23-1 growth, BacTiter-Glo luminescence, 24 h | inhibition, % at 20 µM | hit rate 1.3% among 330,000 | AID 463212;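 active = growth inhibition of the mutant yeast at or above 50%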;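 also: temperature-sensitive mutant grown at 25 °C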
NALP3 yeast conf: NALP3 inhibition confirmation in yeast; shares compounds with NALP3 yeast inh; yeast expressing human NALP3, luminescence; inhibition, % at 10 µM; hit rate 81% among 1,300; AID 435006; in the data active = inhibition above about 48%
Casp1-ASC yeast: caspase-1-ASC yeast counter-screen hit | shares compounds with NALP3 yeast inh | yeast expressing Caspase-1-ASC, luminescence counter screen | inhibition, % at 10 µM | hit rate 66% among 1,000 | AID 488784
NALP3 retest: confirmation retest of NALP3 inhibitors in yeast. AID 488794. inhibition, % at 10 µM. yeast expressing human NALP3, luminescence read-out. shares compounds with NALP3 yeast inh. hit rate 53% among 1,000
Of the large screens only hits and unclear results are named; the others gave an inactive call (follow-up assays come after a bar, where shown); ! = a repeat was not active. Rule as the data show it, unless noted: active = inhibition above about 50%; inactive = the rest.

C[C@]12CCC3C(CC[C@H]4CC(O)CC[C@]34C)C1CC/C2=N/NC(=O)c1ccncc1 (some centres undefined)	NALP3 yeast inh 56 | NALP3 yeast conf 80 | Casp1-ASC yeast 55 | NALP3 retest inactive
Cc1nn(-c2c(Cl)cc(Cl)cc2Cl)c(=O)c2ccccc12	NALP3 yeast inh 63 | NALP3 yeast conf 73 | Casp1-ASC yeast 59 | NALP3 retest 53
O=C(COC(=O)COc1ccc(Cl)cc1Br)NC1CC1	none (no result: NALP1 yeast inh)
O=C(Cc1c[nH]c2ccccc12)N1CCc2ccccc21	NALP3 yeast inh 62.0 | NALP3 yeast conf inactive | Casp1-ASC yeast 60.0 | NALP3 retest 59.8
Cc1ccccc1C(=O)Nc1nnc(SC(C)C)s1	NALP3 yeast inh 51 | NALP3 yeast conf inactive | Casp1-ASC yeast 71 | NALP3 retest 63
Cc1ccc(C(=O)N2CC(=O)NC(=O)C2)cc1	NALP3 yeast inh 51 | NALP3 yeast conf 49 | Casp1-ASC yeast inactive | NALP3 retest inactive
COCCNC(=O)c1cc(-c2ccccc2C)nn1CC1CC(c2cccnc2)=NO1 (centres undefined)	none (no result: NALP1 yeast inh)
COc1ccc(-c2cn(Cc3ccc(C(N)=O)cc3)c(CCN)n2)cc1	none (no result: NALP1 yeast inh)
COC(=O)c1ccc(OC)c(CN2CCCN(Cc3ccc(F)cc3)S2(=O)=O)c1	none
O=C1c2ccsc2SCCN1Cc1ccc(F)cc1	NALP3 yeast inh 65 | NALP3 yeast conf 72 | Casp1-ASC yeast 63 | NALP3 retest inactive
Cc1cc(Cl)ccc1OCC(=O)Nc1nc(-c2cccnc2)cs1	none
Cc1noc(C)c1C(=O)Nc1nc2ccccc2s1	NALP3 yeast inh 50 (no result: NALP1 yeast inh) | NALP3 yeast conf 49 | Casp1-ASC yeast inactive | NALP3 retest inactive
Cc1nn(-c2ccccc2)cc1C(=S)Nc1ccccc1	NALP3 yeast inh 52.1 | NALP3 yeast conf 63.1 | Casp1-ASC yeast 57.1 | NALP3 retest 57.7
CCn1c(COc2ccc(C)cc2)nc2ccccc21	NALP3 yeast inh 65 | NALP3 yeast conf 79
Brc1c(OCCOCCn2cncn2)ccc2ccccc12	none
Nc1nonc1C(=O)NCCNC(=O)c1cccc(Cl)c1	none
COC(=O)COc1ccc2c(=O)c(-c3ccccc3)coc2c1	none
Cc1ccnc(NC2CCCCC2)c1	NALP1 yeast inh 21
CN1C(=O)Cc2cc(S(=O)(=O)Nc3ccc(Cl)cc3)ccc21	none
Cc1nc2cc(NC(=O)c3ccc([N+](=O)[O-])s3)ccc2s1	NALP3 yeast inh 61 | NALP3 yeast conf 68
COC(=O)CN(c1ccc(C)cc1)S(=O)(=O)c1ccc(F)cc1	NALP3 yeast inh 58 | NALP3 yeast conf 55
CC(=O)c1ccc(OCCCC(=O)NNC(=O)c2ccccn2)cc1	none (no result: NALP1 yeast inh)
CCOc1ccc(NC(=O)CC(c2ccccc2)c2ccc(F)cc2)cc1 (centres undefined)	none
Cc1cccc(N(C)c2ccc3cc(S(=O)(=O)N4CCCC4)ccc3n2)c1	NALP3 yeast inh 68 | NALP3 yeast conf 79 | Casp1-ASC yeast 75 | NALP3 retest 58
COc1ccc(NC(=O)c2ccc(F)c(F)c2)c2ccccc12	NALP3 yeast inh 50 | NALP3 yeast conf 61 | Casp1-ASC yeast inactive | NALP3 retest inactive
CN(CC(=O)Nc1ccc(F)cc1)C(=O)COC(=O)c1ccc(-c2ccccc2)cc1	none (no result: NALP1 yeast inh)
C#CCNC(=O)C1=C[C@H](C2CCCCC2)C[C@H](OCc2ccc(CO)cc2)O1	NALP3 yeast inh 54.3 | NALP3 yeast conf 53.8 | Casp1-ASC yeast 50.7 | NALP3 retest inactive
O=C1C2CCCN2C(c2ccccc2)N1c1cccc(Cl)c1 (centres undefined)	none
Cc1n(-c2ccccc2)c2ccc(Cl)cc2[n+]1CCO	none
Cc1ccc(S(=O)(=O)NC2CCCC2)cc1C	NALP1 yeast inh 39
COc1ccc(C=C(c2nc3ccccc3s2)c2nc3ccccc3s2)cc1O	none
CCN(CC)S(=O)(=O)c1cc(OC)c(Cl)cc1Cl	NALP3 yeast inh 54.7 | NALP3 yeast conf 64.4 | Casp1-ASC yeast 52.8 | NALP3 retest 50.0
COc1cc(OC)cc(-c2c(-c3cccs3)c3cc(-c4ccc(OCc5ccccc5)cc4)ccc3n2C)c1	none (no result: NALP1 yeast inh)
COC(=O)n1c(=O)oc2cc(S(=O)(=O)N3CCOCC3)ccc21	none
Cc1ccc(N2CC(C(=O)N3CCCCCC3)CC2=O)cc1 (centres undefined)	none
O=C(C1CCN(S(=O)(=O)c2cccc3cccnc23)CC1)N1CCn2c1nc1ccccc12	NALP3 yeast inh 80 | NALP3 yeast conf 90 | Casp1-ASC yeast 85 | NALP3 retest 87
CC(C)(C)c1cc2cccnc2n1Cc1cccc(Cl)c1	NALP1 yeast inh 46
O=C(Nc1ccc2c(c1)OCO2)c1ccc(Br)s1	none
CCc1ccc(C(=O)NNC(=O)CCc2nc3ccccc3c(=O)[nH]2)cc1	none (no result: NALP1 yeast inh)
Cn1c(=O)c(C(=O)NNC(=O)c2ccccc2Cl)c(O)c2ccccc21	NALP3 yeast inh 65.9 | NALP3 yeast conf 80.2 | Casp1-ASC yeast 53.5 | NALP3 retest 61.4
O=C(CCl)Nc1ccc(N2CCCCCC2)cc1	NALP3 yeast inh 60 | NALP3 yeast conf 77 | Casp1-ASC yeast 76 | NALP3 retest 53
O=C(CCc1nc2ccccc2[nH]c1=O)OCC(=O)c1cccc2ccccc12	NALP1 yeast inh 36 (no result: TIM10 inh, tim10-1 inh, NALP3 yeast inh, tim23-1 inh)
